AmpC detergent = AmpC beta-lactamase inhibition with detergent present | Potency, µM (top dose mostly 114 µM), actives largely listed as inhibitors | 0.041% of 370,000 active | AmpC hydrolysis of nitrocefin, absorbance 480 nm, 0.01% Triton; further: nearly all actives have a fitted effect of over 25% in size
Target sequence (P00811 whole entry, looked up): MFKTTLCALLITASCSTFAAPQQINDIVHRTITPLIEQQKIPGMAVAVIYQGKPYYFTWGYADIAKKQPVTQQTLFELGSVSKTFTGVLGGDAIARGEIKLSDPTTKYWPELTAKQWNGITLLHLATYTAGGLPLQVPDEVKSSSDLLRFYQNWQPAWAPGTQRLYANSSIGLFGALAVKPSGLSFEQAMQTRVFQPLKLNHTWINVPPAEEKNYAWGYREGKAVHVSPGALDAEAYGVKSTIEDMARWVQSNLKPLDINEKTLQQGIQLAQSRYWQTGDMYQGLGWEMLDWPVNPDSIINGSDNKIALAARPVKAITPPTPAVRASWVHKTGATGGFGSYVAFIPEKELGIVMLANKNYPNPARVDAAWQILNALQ
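20 mM phosphate pH 7.0 + 0.01% (detergent screen) or 0.0001% Triton X-100; 5.3 nM AmpC reagent; cpd preinc 15 min RT; nitrocefin (800 uM stock) to start; A480 q20 s × 4 min; Activity was normalised to no-enzyme and no-compound control wells.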
AmpC inh no detg = inhibitors of E. coli AmpC beta-lactamase without detergent; AmpC nitrocefin hydrolysis, absorbance 480 nm, 0.0001% Triton; Potency, µM (titrated, usually from 57.1 µM), hits mostly inhibitors; 0.52% of 330,000 active; P00811; further: nearly all actives have a fitted effect of over 20% in size
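AmpC (5.3 nM in the dispensed reagent) in 20 mM phosphate pH 7.0 with 0.01% (detergent screen) or 0.0001% Triton X-100 was preincubated with compounds for 15 min at room temperature. Nitrocefin was then added from an 800 uM solution, and hydrolysis was followed at 480 nm.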
RE007 growth inh = less growth of the S. pombe RE007 Vpr strain; S. pombe RE007 Vpr strain, BacTiter-Glo ATP luminescence, 24 h; Potency, µM (highest dose often 92.2 µM), usual class: inhibitors; 0.21% of 360,000 active; active means well fitted falling curve with a large enough effect; inconclusive means small, poorly fitted or top-dose-only effect; inactive means no such curve, though single readings can be large or run the other way; further: nearly all actives have a fitted effect of over 50% in size
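Fission yeast RE007 carrying one integrated HIV-1 vpr copy, seeded at OD 0.01 in PMG+AL medium with 23 nL pinned compound. Grown 24 h at 30 degrees; viability read by BacTiter-Glo luminescence after 5 min.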
Sm TGR inh = inhibitors of Schistosoma mansoni thioredoxin glutathione reductase; purified TGR, DTNB reduction, TNB absorbance 405 nm; Potency, µM (titrated, usually from 114 µM), actives largely listed as inhibitors; 3% of 360,000 active; AID 485364; further: nearly all actives have a fitted effect of over 60% in size
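TGR 20 nM + NADPH 100 uM (dispensed conc.), cpd preinc 15 min RT; start with NADPH (500 uM addition) then DTNB (15 mM addition). Kinetic TNB absorbance, 405 nm filter. Four-parameter Hill fit across titration.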
FBPA Giardia inh = inhibitors of Giardia lamblia fructose-1,6-bisphosphate aldolase. A8B2U2. purified Giardia FBPA. Potency, µM (doses to about 59.6 µM), most hits filed as inhibitors. 0.71% of 290,000 active; further: nearly all actives have a fitted effect of over 55% in size
Target sequence (A8B2U2 whole entry, looked up): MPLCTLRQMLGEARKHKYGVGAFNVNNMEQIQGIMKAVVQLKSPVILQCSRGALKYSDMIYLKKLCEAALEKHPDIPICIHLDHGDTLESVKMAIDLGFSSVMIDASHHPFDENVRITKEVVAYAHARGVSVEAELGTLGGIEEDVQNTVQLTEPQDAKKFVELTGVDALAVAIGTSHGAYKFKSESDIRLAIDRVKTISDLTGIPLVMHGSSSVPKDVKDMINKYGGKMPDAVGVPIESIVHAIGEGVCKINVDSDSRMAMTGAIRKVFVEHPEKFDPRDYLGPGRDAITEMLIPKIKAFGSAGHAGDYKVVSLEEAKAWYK
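Giardia FBPA (40 nM reagent) was preincubated 10 min at RT with compound (up to 57.5 uM final), then substrate plus GAPDH/TPI/NAD/arsenate coupling system with diaphorase/resazurin was added; resorufin fluorescence (525/598 nm) was read after 20 min.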
Each line names hits and unclear results; the compound was inactive in the other large screens. Shown are actives, neighbours in structure and some others; about 3.4% of the full set was active somewhere. Unless noted, the call rests on the fitted dose curve; in most records, active means well fitted curve in the direction sought with a large enough effect; inconclusive means small, poorly fitted or top-dose-only effect, or another doubt; inactive means no such curve, though single readings can be large; an effect the other way counts as inactive or inconclusive.

O=C(O)C(c1ccccc1)C(c1ccccc1)c1ccccc1 (centres undefined)	none
COCCCNC(=S)Nc1ccc(N2CCCCC2)cc1	none
CCCc1[nH][nH]c(=O)c1C(c1ccc(Br)cc1)C(C#N)C#N (centres undefined)	Sm TGR inh inconclusive
Cc1ccc(-c2nnn(CC(=O)N(Cc3ccco3)C(C(=O)NC(C)(C)C)c3cccs3)n2)o1 (centres undefined)	Sm TGR inh 17.8µM
Cc1nc(Cl)nc(N(C)c2ccccc2)c1[N+](=O)[O-]	Sm TGR inh 4.5µM
O=C(NC(=S)Nc1cccnc1)c1cccc(Br)c1	Sm TGR inh 15.8µM, FBPA Giardia inh inconclusive
O=C(O)C1C2C=CC(O2)C1C(=O)NCCCn1ccnc1 (centres undefined)	Sm TGR inh 50µM (no result: RE007 growth inh)
CC(=O)c1ccc(NC(=S)NC(NC(=O)c2ccco2)C(Cl)(Cl)Cl)cc1 (centres undefined)	AmpC inh no detg 13µM, Sm TGR inh inconclusive
C=CCSc1nc(N)c(C#N)c(-c2ccccc2)c1C#N	none
CCc1cccc(C)c1NC(=O)C1CCN(S(=O)(=O)c2cc(Br)cc3c2N(C(C)=O)CC3)CC1	none (no result: AmpC inh no detg, RE007 growth inh, FBPA Giardia inh)
NC(=O)N/N=C/c1sc(=O)n(-c2ccccc2)c1Cl	Sm TGR inh 31.6µM
COc1ccccc1NC(=S)NC(=O)C(C)(C)C	none
Cc1cc(F)ccc1S(=O)(=O)NCC(c1ccco1)S(=O)(=O)c1cccs1 (centres undefined)	Sm TGR inh 0.1µM (no result: AmpC inh no detg, RE007 growth inh, FBPA Giardia inh)
O=C(O)c1ccc(NC(=S)NC(=O)c2cccc(COc3ccccc3)c2)cc1	Sm TGR inh 25.1µM
Cc1c(NC(=O)c2cc3c(s2)CCCC3)c(=O)n(-c2ccccc2)n1C	none
CCOc1ccc(C(c2c(O)cc(C)n(CCOC)c2=O)N2CCN(c3ccccc3F)CC2)cc1 (centres undefined)	Sm TGR inh 10µM (no result: AmpC inh no detg, RE007 growth inh, FBPA Giardia inh)
CCOC(=O)c1sc2ccccc2c1OC(=O)c1ccc(C)cc1	none
CCN(CC)C(=O)C1CCCN(C/C=C/c2ccccc2)C1 (centres undefined)	AmpC inh no detg 0.282µM
CC(=O)Nc1nc(C(F)(F)F)cs1	none
COc1ccc(Cc2n[nH]c(=S)n2C)cc1Br	Sm TGR inh 32µM, FBPA Giardia inh inconclusive
Cn1c(SCC(=O)N/N=C/C=C\c2ccco2)nc2ccccc21	Sm TGR inh 22.4µM
Cc1nc(N2CCOCC2)c2nc(-c3ccccc3)n(CCN(C)C)c2n1	none (no result: AmpC detergent, AmpC inh no detg, RE007 growth inh, Sm TGR inh)
c1ccc(C2=NN(c3ccccc3)CC2)cc1	Sm TGR inh 5µM
O=C(NC1CCS(=O)(=O)C1)C1C2CC3CC(C2)CC1C3 (centres undefined)	none
CC(=O)Nc1nc(SCCCc2ccccc2)n[nH]1	AmpC detergent inconclusive
Cn1c(N)c(C(=O)COC(=O)Cc2cccs2)c(=O)n(C)c1=O	none (no result: AmpC detergent, Sm TGR inh, FBPA Giardia inh)
CCOc1cccc2c1OC(c1cc(OC)c(OC)c(OC)c1)N1N=C(c3ccc(C)o3)CC21 (centres undefined)	RE007 growth inh inconclusive, Sm TGR inh 45µM
COc1ccc(C(=O)NC(C)C2CC3CCC2C3)c(OC)c1 (centres undefined)	none
CN(C)C(=O)N1CCN(C(=O)c2ccco2)CC1	AmpC inh no detg 28µM
COc1ccc([C@]23Cc4ccccc4C(O2)C2=C(CC(C)(C)CC2=O)O3)cc1	AmpC detergent inconclusive, Sm TGR inh inconclusive (no result: RE007 growth inh)
CCOc1ccc(C(c2c(O)cc(C)n(CCOC)c2=O)N2CCC(C)CC2)cc1 (centres undefined)	Sm TGR inh 20µM (no result: AmpC inh no detg, RE007 growth inh, FBPA Giardia inh)
Cc1cc(C)nc(N/N=C2/CCSc3ccc(F)cc32)n1	none
NC(=O)c1ccsc1NC(=O)CSc1nnc(Nc2ccccc2)s1	AmpC inh no detg 14µM
COc1ccc(/C=N/OCC(=O)N=Nc2c(O)[nH]c3ccc(Br)cc23)cc1	AmpC detergent inconclusive, AmpC inh no detg 1µM
Cc1cccc(NC(=O)CSc2ccc(-c3ccco3)nn2)c1	AmpC detergent inconclusive, Sm TGR inh 20µM
O=C(CCN1CCCCC1c1cccnc1)NCc1ccccc1 (centres undefined)	Sm TGR inh 35µM
Cc1ccc(C(=O)N2NC(c3ccccc3F)C3C(=O)N(c4cccc(C)c4)C(=O)C32)cc1 (centres undefined)	none
COc1ccc(C(=O)C(OC(=O)CNC(=O)c2ccco2)c2ccccc2)cc1 (centres undefined)	Sm TGR inh 18µM (no result: FBPA Giardia inh)
COCCn1c(C)cc(O)c(C(c2ccccc2)N2CCN(C)CC2)c1=O (centres undefined)	Sm TGR inh 6.31µM (no result: AmpC inh no detg, RE007 growth inh, FBPA Giardia inh)
c1ccc(CCC2Cc3ccccc3N2)cc1 (centres undefined)	none (no result: FBPA Giardia inh)
NC(=O)C1CCCN(C(=O)CCC(=O)c2cccs2)C1 (centres undefined)	none (no result: AmpC detergent, Sm TGR inh, FBPA Giardia inh)
Cc1cc(C)cc(NC(=O)CSc2ccc(-c3ccccn3)nn2)c1	none (no result: FBPA Giardia inh)
O=C(CN1CCOCC1)Nc1ccc(Br)cc1	none
CC(C)c1ccc(N2C(=O)NC(=O)/C(=C\c3cnc(-c4ccccc4)nc3)C2=O)cc1	Sm TGR inh 11µM
CCCCc1c(C)c(C#N)c2nc3ccccc3n2c1Nc1c(C)n(C)n(-c2ccccc2)c1=O	none (no result: FBPA Giardia inh)
Cc1ccc(N=Nc2ccc(O)cc2)c(Br)c1	AmpC inh no detg inconclusive, RE007 growth inh inconclusive
COc1cccc(N=Cc2c(O)n(Cc3ccco3)c(=O)[nH]c2=O)c1	Sm TGR inh 25µM
COc1ccc(C(=O)NC(NC(=S)Nc2ccc(S(N)(=O)=O)cc2)C(Cl)(Cl)Cl)cc1 (centres undefined)	AmpC inh no detg 8.9µM
CC(=O)c1cnc2scnn2c1=O	none
OCC1(CCc2ccccc2)CCN(Cc2ccccc2Cl)CC1	none
COc1ccc(-c2ccc(CCC(=O)O)n2CC(C)C)cc1	Sm TGR inh 10µM
Cc1ccc(C(=O)CSC2=C(C#N)C(c3ccco3)C3=C(CCCC3=O)N2)cc1 (centres undefined)	AmpC detergent inconclusive, AmpC inh no detg inconclusive, Sm TGR inh inconclusive
CCCc1ccc(-c2ccc(C(=O)Oc3ccc(Br)cc3)cc2)nc1	none (no result: AmpC inh no detg, RE007 growth inh, FBPA Giardia inh)
COc1ccc(C(C)=O)cc1CSc1nc2cc(C(=O)O)ccc2c(=O)n1Cc1ccccc1	Sm TGR inh 22µM
CN(Cc1ccon1)C(=O)CC1C(=O)NCCN1Cc1cccc(Oc2ccccc2)c1 (centres undefined)	Sm TGR inh inconclusive
CCOC(=O)CSc1nnc(-c2ccco2)n1-c1ccccc1	Sm TGR inh 22µM
CC(C)NC(=O)c1cc2n(n1)C(C(F)(F)F)CC(c1ccco1)N2 (centres undefined)	AmpC detergent inconclusive
COCCCNC(=O)c1sc2nc3n(c(=O)c2c1C)CCC3	Sm TGR inh 11µM (no result: AmpC inh no detg, RE007 growth inh, FBPA Giardia inh)
COc1ccc2c(c1)C1=C(CC2)C(c2ccc(C)cc2)NC(=S)N1 (centres undefined)	none
CS(=O)(=O)N1N=C(c2ccco2)CC1c1ccccc1 (centres undefined)	Sm TGR inh inconclusive

High-throughput results: PubChem, National Center for Advancing Translational Sciences (NCATS)
